Measured values reported in PubChem BioAssay (Tox21).
Inconclusive results are not listed. A number with no mark means an inactive call. Activity calls are given as the source filed them. Calls follow the shape of the dose curve; as a rule, active = well fitted inhibition curve with a large enough effect in the signal ratio in the repeat runs (not every such curve was filed as active); inconclusive = weak or mixed curves, or effect the other way; inactive = no such curve, though single readings can be large or run the other way; the % refers to the signal ratio.

Target: Glucocorticoid receptor (Homo sapiens) (UniProt P04150)
Assay: qHTS assay to identify small molecule antagonists of the glucocorticoid receptor (GR) signaling pathway (AID 720692)
Conditions: GR-bla HeLa, beta-lactamase FRET ratio, dexamethasone-stimulated, 18 h; series mostly up to 58.5 µM; activity change, negative = inhibition: at the top concentration
How it was run: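 Fluorescence from cleaved LiveBLAzer B/G FRET substrate reports GRE-driven beta-lactamase in HeLa cells; compounds are tested against 5 nM dexamethasone (final) over 18 h at 37 C, substrate incubation 2 h at room temperature.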
% is scaled to controls: 0 for no effect and ±100 for the full control effect; potency is read from the fitted curve at half-maximal effect.

Sequence of Glucocorticoid receptor (Homo sapiens) (P04150 whole entry, looked up): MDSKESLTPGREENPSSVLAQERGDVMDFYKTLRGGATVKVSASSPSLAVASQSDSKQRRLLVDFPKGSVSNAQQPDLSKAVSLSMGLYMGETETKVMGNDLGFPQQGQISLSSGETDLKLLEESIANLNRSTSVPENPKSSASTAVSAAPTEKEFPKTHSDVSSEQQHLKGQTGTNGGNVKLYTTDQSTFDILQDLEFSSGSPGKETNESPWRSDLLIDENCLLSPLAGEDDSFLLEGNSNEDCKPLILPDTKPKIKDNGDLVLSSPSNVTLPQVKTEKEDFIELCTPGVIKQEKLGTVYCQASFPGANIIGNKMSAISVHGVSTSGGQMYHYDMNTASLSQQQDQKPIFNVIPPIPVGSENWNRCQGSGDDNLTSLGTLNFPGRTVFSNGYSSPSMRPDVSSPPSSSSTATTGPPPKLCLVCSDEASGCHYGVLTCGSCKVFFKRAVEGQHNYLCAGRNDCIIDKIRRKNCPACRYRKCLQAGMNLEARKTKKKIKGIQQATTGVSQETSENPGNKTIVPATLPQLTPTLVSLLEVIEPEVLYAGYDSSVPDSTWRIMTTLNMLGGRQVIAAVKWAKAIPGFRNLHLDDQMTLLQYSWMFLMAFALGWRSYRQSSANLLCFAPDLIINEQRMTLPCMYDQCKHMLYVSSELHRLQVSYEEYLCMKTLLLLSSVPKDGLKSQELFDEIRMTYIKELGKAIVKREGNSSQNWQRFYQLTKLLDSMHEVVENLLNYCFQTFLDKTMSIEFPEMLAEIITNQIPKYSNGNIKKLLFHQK

SMILES | Potency | activity change, negative = inhibition
C=C(c1ccc(C(=O)O)cc1)c1cc2c(cc1C)C(C)(C)CCC2(C)C | 9.77 µM (active) | –
CN1[C@@H]2CC[C@@H]1CC(OC(=O)C(CO)c1ccccc1)C2 (stereo partly specified) | – | -2.67%
CC(=O)OC(OC(C)=O)c1ccc([N+](=O)[O-])o1 | 55.9 µM (active) | –
N#CSCSc1nc2ccccc2s1 | 24.5 µM (active) | –
COC(=O)[C@]1(C)CCC[C@@]2(C)[C@H]1CC=C1C=C(C(C)C)CC[C@@H]12 | – | -2.17%
O=C1NC2CCCCN2C12CCN(CCCN1c3ccccc3CCc3ccc(Cl)cc31)CC2 (stereo unspecified) | 23.9 µM (active) | –
NCCCC(O)(P(=O)(O)O)P(=O)(O)O | – | -0.621%
NC(=O)C(=O)N/N=C/c1ccc([N+](=O)[O-])o1 | – | -14.8%
C[C@]12CC[C@H]3C(=CCc4cc(O)ccc43)[C@@H]1CCC2=O | 11 µM (active) | –
CN1[C@@H]2CC[C@H]1CC(OC(=O)C(CO)c1ccccc1)C2 (stereo partly specified) | – | -0.139% [at 78.9 µM]
O=C1Nc2ccc(Cl)cc2[C@@](C#CC2CC2)(C(F)(F)F)O1 | 23.9 µM (active) | –
